KB-3-1 tox: qHTS assay for MDR1-selective chemotherapeutics: Primary screen using the parental adenocarcinoma cell KB-3-1 | Potency, µM (doses to about 46.1 µM), most hits filed as cytotoxic | KB-3-1 viability, CellTiter-Glo ATP luminescence, 72 h | hit rate 1.4% among 400,000; also: nearly all actives have a fitted effect of over 60% in size
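Here the drug-naive KB-3-1 line serves as comparator for MDR sub-line selectivity; cells received compound titrations, 72 h at 37 °C, then CellTiter-Glo readout.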
HT1080 IDH1KD tx: qHTS for induction of synthetic lethality in tumor cells producing 2HG: qHTS for the HT-1080-IDH1KD cell line | HT-1080 IDH1 knockdown viability, ATP luminescence, 48 h | Potency, µM (series often up to 46.1 µM), hits mostly cytotoxic | hit rate 2% among 360,000
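After a 2 h attachment period, IDH1KD HT-1080 cells took pin-transferred compound for 48 h at 37 °C; ATP-based luminescence after 10 min room-temperature reagent incubation reported viability.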
SW480 rerep: A quantitative high throughput screen for small molecules that induce DNA re-replication in SW480 colon adenocarcinoma cells. SW480 DNA re-replication, Hoechst DNA content imaging, 48 h. Potency, µM (highest dose often 46.1 µM), usual class: activators. AID 624297, 2012. hit rate 1.8% among 340,000; also: nearly all actives have a fitted effect of over 55% in size
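DNA re-replication was detected as more nuclei of elevated Hoechst intensity after 48 hr exposure to compound (23 nL pinned per well of 250 cells).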
HT1080-NT tox: qHTS for induction of synthetic lethality in tumor cells producing 2HG: qHTS for the HT-1080-NT fibrosarcoma cell line | HT-1080-NT fibrosarcoma viability, CellTiter-Glo ATP luminescence, 48 h | Potency, µM (doses to about 46.1 µM), usual class: cytotoxic | hit rate 1.6% among 360,000;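 also: NT is the 2HG producing partner of a matched IDH1 knockdown line; nearly all actives have a fitted effect of over 55% in size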
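Viability by CellTiter-Glo luminescence after 48 h compound exposure at 37C of HT-1080-NT cells (750/well, RPMI, 5% FBS). % activity scaled between DMSO wells and medium-only wells, then curve-fitted and categorized by curve class.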
MCF10A rerep: A quantitative high throughput screen for small molecules that induce DNA re-replication in MCF 10a normal breast cells; hit rate 2.9% among 350,000; AID 624296, 2012; Potency, µM (top dose mostly 46.1 µM), usual class: activators; MCF 10A DNA re-replication, Hoechst nuclear intensity, 48 h; also: nearly all actives have a fitted effect of over 50% in size
KB-V1 MDR tox: qHTS assay for MDR1-selective chemotherapeutics: Primary screen using the drug-selected MDR subline cells KB-V1 | KB-V1 MDR cells viability, CellTiter-Glo, 72 h | Potency, µM (titrated, usually from 46.1 µM), usual class: cytotoxic | hit rate 3.4% among 400,000; also: nearly all actives have a fitted effect of over 60% in size
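Drug-selected KB-V1 cells, grown in DMEM lacking phenol red with 10% FBS, receive compound titrations; after three days at 37 degrees C, surviving cell ATP is quantified by CellTiter-Glo luminescence and responses normalized and curve-fitted.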
Large screens that a line does not name were inactive. In the library only some 7.9% were active in any assay of this set; here they are far more common. Calls follow the shape of the dose curve; as a rule, active = well fitted curve in the direction sought with a large enough effect; inconclusive = small, poorly fitted or top-dose-only effect, or another doubt; inactive = no such curve, though single readings can be large; an effect the other way counts as inactive or inconclusive.

O=C(O)Cc1c(-c2ccccc2)c2cc(Cl)ccc2[nH]c1=O	none
COc1cccc(NC(=O)c2ccccc2OCc2c(C)noc2C)c1	KB-V1 MDR tox inconclusive
CCOC(=O)CC[C@H](NC(=O)Cn1cc(C)c(=O)[nH]c1=O)C(=O)OCC	none
COC(=O)C1=C(C)NC(=O)NC1c1ccc2c(c1)OCO2 (configuration not stated)	none
COCCNc1nc(-c2ccccc2CO)c2sc(-c3ccccc3)cc2n1	KB-3-1 tox 5.8µM, HT1080 IDH1KD tx 0.92µM, HT1080-NT tox inconclusive, KB-V1 MDR tox 21µM (no result: SW480 rerep, MCF10A rerep)
COc1ccc2ccccc2c1/C=N/NC(=O)c1nnn(-c2nonc2N)c1C(C)C	HT1080 IDH1KD tx inconclusive, MCF10A rerep inconclusive, KB-V1 MDR tox inconclusive
COc1ccc(-c2ccc(C(=O)NCCN(C)C)c3occc23)c(C)c1	HT1080 IDH1KD tx 18.4µM, HT1080-NT tox 29.1µM (no result: SW480 rerep, MCF10A rerep)
CC1(C)SC(=S)N(Cc2ccc3c(c2)OCO3)C1N(O)C(=O)NC1CCCCC1 (configuration not stated)	KB-3-1 tox inconclusive, KB-V1 MDR tox 15µM
Cc1ccc2cc(C#N)c(SCC(=O)N3CCCc4ccccc43)nc2c1	none
O=C(NCc1ccc(F)cc1)c1noc2c1CCCCC2	KB-V1 MDR tox 16µM
CC1CCN(C(=O)/C(=C/c2ccccc2Cl)c2ccccc2)CC1	HT1080 IDH1KD tx inconclusive, HT1080-NT tox inconclusive, MCF10A rerep 16µM
COc1ccc(-c2cc(CNC(=O)CN(C)Cc3ccccc3)on2)cc1	KB-V1 MDR tox 2.6µM
COC(=O)C1=C(C)OC(N)=C(C#N)C1c1cc(C)sc1C (configuration not stated)	none
Cc1cccc(C(=O)N2CCC(=O)N(C(COCc3cccc(C(F)(F)F)c3)Cc3ccccc3)CC2)c1 (configuration not stated)	SW480 rerep inconclusive, HT1080-NT tox inconclusive, MCF10A rerep inconclusive, KB-V1 MDR tox inconclusive
O=C(NCC1CCCO1)c1cc(-c2ccccc2)nc2ccc(Br)cc12 (configuration not stated)	none
Cc1cc(C)cc(-n2c(C)cc(/C=N/NC(=O)CSc3ncccn3)c2C)c1	KB-3-1 tox inconclusive, HT1080 IDH1KD tx inconclusive, SW480 rerep inconclusive, HT1080-NT tox inconclusive, MCF10A rerep 18.4µM, KB-V1 MDR tox inconclusive
Cc1cc(N2CCN(C(c3ccccc3)c3ccccc3)CC2)n2ncnc2n1	MCF10A rerep inconclusive, KB-V1 MDR tox inconclusive
COc1ccc(-c2nn(-c3ccccc3)cc2/C=C/C(=O)O)cc1[N+](=O)[O-]	KB-3-1 tox inconclusive, HT1080 IDH1KD tx 18.4µM, SW480 rerep inconclusive, MCF10A rerep inconclusive
CCCS(=O)(=O)N1CCCC(C(=O)NCCc2ccccc2)C1 (configuration not stated)	none
COc1ccc(/C=C/C(=O)c2cc(F)ccc2OC(=O)c2ccccc2OC)cc1OC	KB-3-1 tox 5.2µM, HT1080 IDH1KD tx 1.3µM, SW480 rerep inconclusive, HT1080-NT tox 1µM, MCF10A rerep 13µM, KB-V1 MDR tox 3.3µM
COc1ccccc1CNC(=O)C1(C)CCN1C(=O)Cc1ccc(-c2ccccc2)cc1 (configuration not stated)	KB-3-1 tox inconclusive, HT1080 IDH1KD tx inconclusive, HT1080-NT tox inconclusive (no result: SW480 rerep, MCF10A rerep)
CC(=O)c1cccc(N=c2scc(-c3ccc(S(=O)(=O)N4CCOCC4)cc3)n2CCO)c1	KB-V1 MDR tox 5.8µM
CN(C)c1nc2ccccc2c(N)c1-c1ccccc1	HT1080 IDH1KD tx inconclusive, HT1080-NT tox inconclusive, MCF10A rerep inconclusive, KB-V1 MDR tox inconclusive
COCCCNC(=O)CC1C[C@H](C(=O)N2CCCCC2)[C@@]2(CCc3ccccc3)c3[nH]c4ccc(OC)cc4c3CCN2C1=O (some centres not stated)	SW480 rerep 18.4µM
CC(Sc1nc(-c2ccccc2)cc(C(F)(F)F)n1)C(=O)N1CCCCC1 (configuration not stated)	SW480 rerep inconclusive, MCF10A rerep 20.6µM, KB-V1 MDR tox inconclusive
CC(C)c1ccc(C(=O)NCCCN2CCN(CCCNC(=O)c3ccc(C(C)C)cc3)CC2)cc1	HT1080 IDH1KD tx inconclusive, SW480 rerep inconclusive, HT1080-NT tox 18µM, MCF10A rerep 23µM, KB-V1 MDR tox inconclusive
CC1CCCCC1NC(=O)c1ccc(S(=O)(=O)NCC2CCCO2)cc1 (configuration not stated)	KB-V1 MDR tox inconclusive
O=c1[nH]c2ccccc2n1CCCSCCCn1c(=O)[nH]c2ccccc21	KB-3-1 tox 21µM, KB-V1 MDR tox 18µM
COc1ccc(CNc2oc(COc3ccccc3)nc2C#N)cc1	KB-V1 MDR tox 18.4µM
Cc1cccc(N2CCN(C(c3cccs3)c3nnnn3C(C)(C)C)CC2)c1C (configuration not stated)	KB-V1 MDR tox inconclusive
COc1cc(C(C[N+](=O)[O-])c2c(C)cc3ccccn23)ccc1O (configuration not stated)	KB-3-1 tox inconclusive, HT1080 IDH1KD tx 9.2µM, SW480 rerep inconclusive, HT1080-NT tox inconclusive, MCF10A rerep inconclusive, KB-V1 MDR tox inconclusive
COc1ccc(-c2n[nH]c(C)c2-c2cnn(-c3ccccc3)c2)c(O)c1	SW480 rerep inconclusive, MCF10A rerep 21µM, KB-V1 MDR tox inconclusive
CC(C)C(N)c1csc(Nc2nncc3ccccc23)n1 (configuration not stated)	HT1080 IDH1KD tx inconclusive, HT1080-NT tox inconclusive, KB-V1 MDR tox inconclusive (no result: SW480 rerep, MCF10A rerep)
CCCn1nc(C(=O)NC2CC2)c2ccccc2c1=O	none
CCOC(=O)c1c(NC(=O)Cc2ccccc2)sc2c1CC(C)(C)NC2(C)C	none
CN(Cc1ccccc1)C(=O)c1ccc(Nc2nc(C(N)Cc3ccccc3)cs2)nc1 (configuration not stated)	HT1080 IDH1KD tx 21µM, HT1080-NT tox inconclusive (no result: SW480 rerep, MCF10A rerep)
Cc1c(CCOC(=O)c2ccccc2)sc[n+]1CC(=O)c1ccc(Br)cc1	KB-3-1 tox inconclusive, HT1080 IDH1KD tx inconclusive, HT1080-NT tox inconclusive, KB-V1 MDR tox 7.3µM
CCOC(=O)C1CCN(S(=O)(=O)c2ccc(-n3cnnn3)c(C)c2)CC1	SW480 rerep inconclusive, MCF10A rerep 12µM
CCN1CCCC1CNC(=O)c1cc2c(-c3ccc(Cl)cc3)nn(C)c2s1 (configuration not stated)	KB-3-1 tox inconclusive, HT1080 IDH1KD tx 20.6µM, SW480 rerep 20.6µM, HT1080-NT tox 25.9µM, MCF10A rerep inconclusive, KB-V1 MDR tox inconclusive
CC(C)(C)OC(=O)N1CCC(Cc2cc(-c3cccnc3)no2)(C(=O)O)CC1	none
CCOc1ccc(S(=O)(=O)N2CCc3cc(OC)c(OC)cc3C2)cc1	KB-V1 MDR tox 2.3µM
COc1ccc2c(c1)c(CC(=O)Nc1nnc(C3CC3)s1)c(C)n2C(=O)c1ccc(Cl)cc1	KB-3-1 tox inconclusive, HT1080 IDH1KD tx inconclusive, SW480 rerep inconclusive, HT1080-NT tox 23µM, MCF10A rerep 10µM, KB-V1 MDR tox inconclusive
CCCn1nnc(NC(=O)C(c2ccccc2)c2ccccc2)n1	KB-V1 MDR tox 18.4µM

Compound activity as filed in PubChem BioAssay.
